Source: PubChem
Most compounds without a hit are left out; they make up all but 8.7% or so of the library.
12-LOX inh: Primary qHTS assay for inhibitors of human arachidonate 12S-lipoxygenase (ALOX12): Round 2; Polyunsaturated fatty acid lipoxygenase ALOX12 (Homo sapiens), P18054; purified 12hLO, xylenol orange hydroperoxide absorbance; Potency, µM (titrated, usually from 108 µM), inactives show at the top dose activity change, negative = inhibition, usual class: inhibitors; 580,000 tested, 1.1% active; AID 1671190, 2021; also: % is scaled to controls: 0 for no effect and ±100 for the full control effect
Target sequence (P18054 whole entry, looked up): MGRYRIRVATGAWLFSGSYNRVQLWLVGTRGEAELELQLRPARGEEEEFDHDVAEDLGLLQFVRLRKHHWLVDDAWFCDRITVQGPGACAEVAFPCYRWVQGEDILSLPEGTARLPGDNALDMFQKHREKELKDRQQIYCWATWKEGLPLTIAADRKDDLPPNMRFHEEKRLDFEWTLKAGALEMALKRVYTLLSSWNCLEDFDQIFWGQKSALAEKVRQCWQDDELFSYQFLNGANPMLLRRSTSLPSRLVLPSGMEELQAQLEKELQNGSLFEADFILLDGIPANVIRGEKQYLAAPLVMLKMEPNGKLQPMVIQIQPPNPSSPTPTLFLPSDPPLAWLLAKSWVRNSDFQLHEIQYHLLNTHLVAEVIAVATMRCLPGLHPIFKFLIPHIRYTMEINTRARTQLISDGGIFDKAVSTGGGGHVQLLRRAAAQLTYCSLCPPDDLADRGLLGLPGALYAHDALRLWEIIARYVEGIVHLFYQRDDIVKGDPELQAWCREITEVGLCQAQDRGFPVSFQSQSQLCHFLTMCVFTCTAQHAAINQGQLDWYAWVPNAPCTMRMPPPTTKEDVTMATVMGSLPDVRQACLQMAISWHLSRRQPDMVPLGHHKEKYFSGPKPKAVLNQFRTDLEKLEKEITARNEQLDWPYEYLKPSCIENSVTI
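Hydroperoxide product was detected by ferrous iron/xylenol orange as the 573 to 405 nm absorbance ratio. Arachidonic acid at 40 uM (final) was turned over for 30 min at room temperature by 150 nM human 12hLO, pH 7.0 Hepes buffer, after 15 min compound preincubation.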
JMJD2A Tudor inh: qHTS Assay for Inhibitors of JMJD2A-Tudor Domain. AlphaScreen JMJD2A-Tudor / H3K4me3 peptide binding. Potency, µM (highest dose often 114 µM), for the others: at the top dose activity change, negative = inhibition, most hits filed as inhibitors. 390,000 tested, 4.4% active. Lysine-specific demethylase 4A (Homo sapiens), O75164; also: % is scaled to controls: 0 for no effect and ±100 for the full control effect; nearly all actives have a fitted effect of over 50% in size
BAZ2B inh: qHTS Assay for Inhibitors of BAZ2B; 360,000 tested, 4.4% active; Potency, µM (top dose mostly 114 µM), for the others: at the top dose activity change, negative = inhibition, actives largely listed as inhibitors; AlphaScreen BAZ2B-H3K14Ac peptide displacement; also: % is scaled to controls: 0 for no effect and ±100 for the full control effect; nearly all actives have a fitted effect of over 60% in size
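AlphaScreen displacement of biotin-H3(5-23)K14Ac peptide (50 nM final) from BAZ2B (50 nM final) in PBS pH 7.4, 0.01% Tween-20; complex preformed 30 min RT, then compounds (top 110 uM) 30 min RT, beads 20 min dark.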
Sfp inh: qHTS Assay for Inhibitors of Bacillus subtilis Sfp phosphopantetheinyl transferase (PPTase); Potency, µM, for inactives: largest response in the series, negative = inhibition, usual class: inhibitors; 310,000 tested, 3.5% active; Biochemical Sfp PPTase activity, qHTS; 4'-phosphopantetheinyl transferase ffp (Bacillus subtilis), Q9F4F7;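 also: the enzyme is Sfp with the accession as filed and its product quenches rhodamine fluorescence; 0% = enzyme reaction without inhibitor and -100% = no enzyme wells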
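After 15 min at room temperature with compound, 15 nM Sfp received 5 uM rhodamine-CoA plus 12.5 uM BHQ-2-ybbR (50 mM Hepes pH 7.6, 10 mM MgCl2). Rate came from the fluorescence difference over 30 min, ex 525/em 598 nm.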
G9a inh: qHTS Assay for Inhibitors of Histone Lysine Methyltransferase G9a | Histone-lysine N-methyltransferase EHMT2 (Homo sapiens), Q96KQ7 | G9a H3K9 monomethylation, AlphaScreen, 2 h | Potency, µM (doses to about 102 µM), for inactives: at the top dose activity, negative = inhibition, usual class: inhibitors | 350,000 tested, 8.8% active | AID 504332, 2011; also: % is scaled to controls: 0 for no effect and ±100 for the full control effect; nearly all actives have a fitted effect of over 75% in size
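Signal arises when biotinylated H3K9 peptide, once monomethylated, bridges streptavidin donor and antibody-captured acceptor beads. Enzyme at 20 nM was preincubated 15 min with test compounds; peptide 500 nM and SAM 20 uM then reacted for 2 h.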
HP1b binding inh: HTS for Inhibitors of HP1-beta Chromodomain Interactions with Methylated Histone Tails; Chromobox protein homolog 1 (Homo sapiens), P83916; AlphaScreen HP1-beta / biotin-H3K9me3 peptide binding; Potency, µM (top dose mostly 114 µM), for the others: top-dose activity change, negative = inhibition, actives largely listed as inhibitors; 390,000 tested, 0.56% active; AID 540317, 2011; also: nearly all actives have a fitted effect of over 70% in size
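AlphaScreen: HP1-beta (50 nM) preformed 30 min with biotin-H3(1-18)K9me3 peptide (50 nM) in PBS pH 7.4, 0.01% Tween-20. Compound added for 30 min at RT, then streptavidin donor/nickel chelate acceptor beads (10 ug/mL) for 30 min.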
Active calls of the source: *; ! = not confirmed by another sample; [ ] = remark or other dose. Calls follow the shape of the dose curve; as a rule, active = well fitted curve in the direction sought with a large enough effect; inconclusive = small, poorly fitted or top-dose-only effect, or another doubt; inactive = no such curve, though single readings can be large; an effect the other way counts as inactive or inconclusive. Potency is read from the fitted curve at half-maximal effect.

For Cn1cccc1/C=N/N1CCN(Cc2ccc(Cl)cc2)CC1 the results were 12-LOX inh inconclusive, JMJD2A Tudor inh 50µM*, BAZ2B inh 32µM*, Sfp inh inconclusive, G9a inh 40µM* and HP1b binding inh 40µM*.
`CCn1c(=S)[nH]c2c(c1=O)C(C)(C)Cc1ccccc1-2` gave 12-LOX inh inconclusive, JMJD2A Tudor inh -5%, BAZ2B inh -17%, Sfp inh 17%, G9a inh 6% and HP1b binding inh 36%.
For CCCCNC(=O)c1onc(CSc2nc3ccccc3[nH]2)c1C(=O)NCCCC the results were 12-LOX inh -10%, JMJD2A Tudor inh -23%, BAZ2B inh -3%, Sfp inh 14%, G9a inh 71µM* and HP1b binding inh 37%.
COc1cc2ncc(C(=O)c3ccc(C)cc3)c(N3CCCCC3)c2cc1OC was read as 12-LOX inh inconclusive, JMJD2A Tudor inh 56µM*, BAZ2B inh inconclusive, G9a inh 8.9µM* and HP1b binding inh -11%.
Cc1cc2cc(CNC(=S)NCc3ccccc3)ccc2n1C was read as 12-LOX inh 40µM*, JMJD2A Tudor inh 50µM*, BAZ2B inh 25µM*, Sfp inh 11%, G9a inh inconclusive and HP1b binding inh inconclusive.
Screening C#CCOCCOCCOCCNc1nc(N2CCN(C(=O)[C@H](C)n3cc(CCCN=C(N)N)nn3)CC2)nc(N2CCN(C(=O)[C@H](CCCCN)n3cc(CCCC)nn3)CC2)n1 returned BAZ2B inh inconclusive, Sfp inh 4% and G9a inh 4.5µM*.
Screening Cc1cnc(NC(=O)COc2ccccc2Cl)s1 returned 12-LOX inh 22%, JMJD2A Tudor inh -18%, BAZ2B inh 1%, Sfp inh 18%, G9a inh 56µM* and HP1b binding inh 10%.
`COC(=O)C1CCN(CC(O)COc2cccc(CN3CC=C(C)CC3)c2)CC1` (stereo unspecified) gave 12-LOX inh 30%.
COc1cccc(/C=C/C(=C2/C(=O)N(c3ccccc3)N=C2C)c2ccccc2)c1OC was read as 12-LOX inh 7%, JMJD2A Tudor inh inconclusive, BAZ2B inh 4.5µM*, Sfp inh 3%, G9a inh 1.4µM* and HP1b binding inh -35%.
Screening O=C(C[n+]1ccccc1)N/N=C/c1ccc(Cl)cc1 returned 12-LOX inh -21%, JMJD2A Tudor inh inconclusive, BAZ2B inh 50µM*, G9a inh -1%[12.7 µM] and HP1b binding inh 25%.
Screening CCSc1ccc(-c2ccco2)nn1 returned 12-LOX inh -12%, JMJD2A Tudor inh -17%, BAZ2B inh -25%, Sfp inh 14µM*, G9a inh 18µM* and HP1b binding inh 19%.
`Cn1c(CCC(=O)Nc2ccc(F)cc2)nc2cc(S(=O)(=O)N3CCOCC3)ccc21` gave 12-LOX inh -6%, JMJD2A Tudor inh -4%, BAZ2B inh 13%, G9a inh -28% and HP1b binding inh 31%.
O=S(=O)(NCc1ccco1)c1ccc2ccccc2c1 was read as 12-LOX inh -35%, JMJD2A Tudor inh -33%, BAZ2B inh inconclusive, Sfp inh -2%, G9a inh 1% and HP1b binding inh -25%.
For COc1ccc([C@H]2C[C@@H](O)[C@@H](O)[C@@H]2NC(=O)c2ccc(C#N)cc2)cc1 the results were 12-LOX inh 3%[176 µM].
Screening COc1cc(Cl)c(C)cc1NC(=O)CN1C(=O)NC2(CCS(=O)(=O)CC2)C1=O returned 12-LOX inh 8%.
CCCC(=O)N(c1ccc2oc3c(c2c1)CCCC3)S(=O)(=O)c1ccc(CC)cc1 was read as 12-LOX inh -21%, JMJD2A Tudor inh -10%, BAZ2B inh -13%, G9a inh 1%[59 µM] and HP1b binding inh 5%.
For Cc1ccc(Cn2nc(C)c3cc(C(=O)N4CCN(CC(=O)N(C)C)CC4)sc32)cc1 the results were 12-LOX inh -15%.
Screening COc1ccc(CCNC(=O)c2ccc(-c3cccc([N+](=O)[O-])c3)o2)cc1OC returned 12-LOX inh inconclusive, JMJD2A Tudor inh inconclusive, BAZ2B inh inconclusive, Sfp inh -2%, G9a inh inconclusive and HP1b binding inh 4%.
`CCOC(=O)c1cc(-c2ccc(N)cc2)sc1N` gave 12-LOX inh inconclusive, JMJD2A Tudor inh 45µM*, BAZ2B inh 32µM*, Sfp inh -22%, G9a inh inconclusive and HP1b binding inh -51%.
For CCN(CC)CCN1c2ccccc2Sc2ccc3ccccc3c21 the results were 12-LOX inh inconclusive, JMJD2A Tudor inh inconclusive, BAZ2B inh inconclusive, Sfp inh -19%, G9a inh 50µM* and HP1b binding inh 50%.
`Cn1nnnc1SCC1=C(C(=O)O)N2C(=O)[C@@H](NC(=O)[C@H](O)c3ccccc3)[C@H]2SC1` gave JMJD2A Tudor inh 22µM*, BAZ2B inh 50µM*, Sfp inh inconclusive, G9a inh 13µM* and HP1b binding inh inconclusive.
Screening CCOc1ccc(C(c2c(O)nc(SC)[nH]c2=O)c2c(O)nc(SC)[nH]c2=O)cc1 returned 12-LOX inh 179%, JMJD2A Tudor inh -21% and HP1b binding inh 32%.
Screening C=CCn1c(SCC(C)=O)nc2scc(-c3ccco3)c2c1=O returned 12-LOX inh inconclusive, JMJD2A Tudor inh 50µM*, BAZ2B inh 45µM*, Sfp inh 7.1µM*, G9a inh 7.9µM* and HP1b binding inh inconclusive.
Screening CC1CCN(C(=O)CN2C(=O)NC3(CCC(C(C)(C)C)CC3)C2=O)CC1 (stereo unspecified) returned 12-LOX inh 25%.
Cc1ccccc1C(=O)NC(=S)Nc1ccc2[nH]c(=O)[nH]c2c1 was read as 12-LOX inh inconclusive, JMJD2A Tudor inh -16%, BAZ2B inh -15%, Sfp inh -3%, G9a inh -31% and HP1b binding inh 36%.
Screening CC1(C)CC(=O)C(C2C3=C(CC(C)(C)CC3=O)Oc3ccccc32)=C(O)C1 (stereo unspecified) returned 12-LOX inh inconclusive, JMJD2A Tudor inh -7%, BAZ2B inh 16%, Sfp inh -21%, G9a inh 71µM* and HP1b binding inh 52%.
For CCN1/C(=C2/OC(=S)N(C)C2=O)Sc2ccccc21 the results were 12-LOX inh 15%, JMJD2A Tudor inh -5%, BAZ2B inh -7%, Sfp inh -22%, G9a inh inconclusive and HP1b binding inh 56%.
For O=C(CN1C(=O)NC(c2ccc(Cl)cc2)C2=C1COC2=O)Nc1ccc(F)c(Cl)c1 (stereo unspecified) the results were 12-LOX inh 7.9µM*.
